Reference: the supplement of paper PMC9262897, “Low-cost anti-mycobacterial drug discovery using engineered E. coli” (Nature Communications, 2022)
Counter-ions that a name gives are not always drawn. ± gives the standard deviation of the averaged measurements.

Test system: E. coli TESEC Mtb Alr
Assay: growth (OD600 after 10 h); higher = more growth (less inhibition)
Conditions: compound 0.1 mM
Experimental: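 TESEC Mtb Alr E. coli, or the Alr+ wild-type control, in 384-well plates with Prestwick library compounds at 0.1 mM and 1% DMSO, across arabinose induction levels of 1E3 to 1E7 nM. Growth is read as OD600 after 10 h at 37 °C in triplicate biological replicates.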

[1] = arabinose 1000 nM, raw OD600 reference: median of DMSO wells 0.294, cell-free background 0.041
[2] = arabinose 10000 nM, raw OD600 reference: median of DMSO wells 0.264, cell-free background 0.041
[3] = arabinose 100000 nM, raw OD600 reference: median of DMSO wells 0.201, cell-free background 0.041
[4] = arabinose 1000000 nM, raw OD600 reference: median of DMSO wells 0.193, cell-free background 0.041
[5] = arabinose 10000000 nM, raw OD600 reference: median of DMSO wells 0.146, cell-free background 0.041

| Compound | growth [1] | growth [2] | growth [3] | growth [4] | growth [5] |
| --- | --- | --- | --- | --- | --- |
| CC(=O)O[C@]1(C(C)=O)CC[C@H]2[C@@H]3C=C(Cl)C4=CC(=O)[C@@H]5C[C@@H]5[C@]4(C)[C@H]3CC[C@@]21C [Cyproterone acetate] | 0.168 ± 0.0067 | 0.125 ± 0.027 | 0.122 ± 0.0081 | 0.0693 ± 0.0035 | 0.0975 ± 0.0046 |
| Clc1ccc(CSC(Cn2ccnc2)c2ccc(Cl)cc2Cl)cc1 (stereo not given) [Sulconazole nitrate] | 0.0534 ± 0.0013 | 0.0668 ± 0.0017 | 0.0542 ± 0.00071 | 0.0669 ± 0.0011 | 0.0556 ± 0.0041 |
| COc1c2occc2c(OC)c2c(=O)cc(C)oc12 [Khellin] | 0.2539 ± 0.0022 | 0.245 ± 0.0065 | 0.189 ± 0.0037 | 0.149 ± 0.0057 | 0.1439 ± 0.00044 |
| COc1ccc2cc([C@H](C)C(=O)O)ccc2c1 [Naproxen] | 0.265 ± 0.029 | 0.249 ± 0.014 | 0.187 ± 0.012 | 0.168 ± 0.0019 | 0.132 ± 0.0043 |
| CC(=O)N1CCN(c2ccc(OCC3COC(Cn4ccnc4)(c4ccc(Cl)cc4Cl)O3)cc2)CC1 (stereo not given) [Ketoconazole] | 0.0525 ± 0.0042 | 0.04237 ± 0.00035 | 0.0541 ± 0.0007 | 0.04317 ± 0.0004 | 0.05383 ± 5.8e-05 |
| CN(C)CCCOc1nn(Cc2ccccc2)c2ccccc12 [Benzydamine hydrochloride] | 0.224 ± 0.012 | 0.25 ± 0.0088 | 0.167 ± 0.0029 | 0.112 ± 0.0038 | 0.146 ± 0.0037 |
| CN1CCC[C@@H]1CCO[C@](C)(c1ccccc1)c1ccc(Cl)cc1 [Clemastine fumarate] | 0.0419 ± 0.00017 | 0.0403 ± 0.0001 | 0.04353 ± 0.00025 | 0.04023 ± 0.00015 | 0.0439 ± 0.0004 |
| CCOC(=O)Nc1ccc2c(c1)N(C(=O)CCN1CCOCC1)c1ccccc1S2 [Moricizine hydrochloride] | 0.202 ± 0.0069 | 0.222 ± 0.0081 | 0.196 ± 0.012 | 0.1097 ± 0.00081 | 0.14 ± 0.0063 |
